“And” between values parts separate entries of the source, which are not always exact repeats. Identical values can stand only once. The whole screen tested about 340,000 compounds, of which about 3,300 (0.97%) were called active. The sample as a whole holds a higher share of actives than the screen did. A number with no mark means an inactive call.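 How the source made its calls: active means inhibition above the mean over all tested compounds plus 3 SD (cut at about 30% in these data); inactive means the rest.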

Usually inhibition stands for the relative decrease from the control value, in per cent.

The target in this test is Platelet-activating factor acetylhydrolase 2, cytoplasmic (Homo sapiens) (UniProt Q99487). Description: inhibition of cytoplasmic PAF acetylhydrolase 2 – biochemical, fluorescence polarization, human, primary screen (AID 492956).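 Further: inhibitors block probe labeling of enzyme so polarization drops; 0% = enzyme with DMSO and 100% = wells lacking PAFAH2 protein.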 The following applies: recombinant PAFAH2, FP-rhodamine activity probe, at 3.39 µM, hits give high values.
For `COc1ccc(C(=O)OCC(=O)c2ccc(Cl)s2)c(OC)c1OC`, the inhibition is 65.5% (active).
In the case of `CC(=O)Nc1ccc(NC(=O)C(C)OC(=O)c2ccccc2C(=O)c2ccc(Cl)c([N+](=O)[O-])c2)cc1` (stereo not drawn), the inhibition is -5.1%.
For `CCc1ccc(C(=O)COC(=O)c2ccco2)cc1`, the inhibition was 9.26%.
As to `Cc1ccn2c(=O)nc(SCC(=O)NCc3ccc4c(c3)OCO4)nc2c1`, the inhibition is -12.4%.
In the case of `CCc1ccc2oc(-c3ccc(N)cc3)nc2c1` it was 8.24%; in that of `CC1CCc2c(sc3c2C2=NS(=O)(=O)CCN2C=N3)C1` (stereo not drawn), 0.66%.
In the case of `C=CCn1c(=S)[nH]c2nc3c(cc2c1=O)COC(C)(C)C3`, the inhibition was 6.59%.
Take `O=C(/C=C/c1ccc([N+](=O)[O-])o1)NNC(=O)c1ccc(F)cc1`: the inhibition was 39.5% (active).
`COc1ccccc1/C=C/C(=O)NC1CC2CCC1C2` (stereo not drawn): the inhibition is -0.78%.
Take `CCOc1c(OC)cccc1C(=O)NCC1(c2ccccc2)CCCC1`: the inhibition was -1.33%.
Take `Cc1ccc(C(=O)OCC(=O)N2CCCCCC2)cc1S(=O)(=O)N1CCOCC1`: the inhibition was 10.7%.
Regarding `Cc1cc(C)cc(C(=O)NC(=S)Nc2ccc3[nH]c(=O)[nH]c3c2)c1`, the inhibition was -14%.
On to `N#Cc1cccc(NC(=O)COC(=O)c2ccccc2C(=O)c2ccc(Cl)c([N+](=O)[O-])c2)c1`, for which the inhibition was 58.9% (active).
As to `C=CCOCCN(C)C1=NS(=O)(=O)c2ccccc21`, the inhibition was -9.33%.
As for `CC(NC(=O)COC(=O)c1cc(=O)[nH]c2ccccc12)c1ccccc1` (stereo not drawn), the inhibition is 1.93%.
As for `COC(=O)CCSc1nccn1Cc1ccccc1`, the inhibition was 3.07%.
With `O=C(NNC(=O)c1ccccc1O)c1ccccc1O`, the inhibition was 39% (active).
In the case of `Cc1cc(C)cc(NC(=O)CCN2C(=O)c3ccccc3C2=O)c1`, the inhibition is -14%.
Take `CCOc1ccc(S(=O)(=O)N2CCC(C(=O)NCC(=O)Nc3cccc(Cl)c3C)CC2)cc1`: the inhibition is 8.28%.
Take `C=CCNc1nnc(SCC(=O)N2CCCCC2)c2ccccc12`: the inhibition was -3.63%.
Take `Cc1ccc2c(c1)N(CC(=O)NCC1CCCO1)C(=O)CO2` (stereo not drawn): the inhibition was 3.2%.
In the case of `CC(C)(C)c1ccc(/C=C2\Oc3c(ccc(O)c3CN3CCN(CCO)CC3)C2=O)cc1`, the inhibition is 82% (active).
Turning to `COC(=O)C1=C(C(=O)OC)C(c2cc([N+](=O)[O-])ccc2O)c2sc(=O)[nH]c2S1` (stereo not drawn), the inhibition is 11.7%.
Regarding `Cc1oc2cc([N+](=O)[O-])c(O)c([N+](=O)[O-])c2c1C(=O)c1ccc(Br)cc1`, the inhibition was 8.04%.
With `Nc1nc(SCc2cccc(Br)c2)n[nH]1`, the inhibition was -14.7%.
Regarding `COc1cccc(NC(=O)CN(C)C(=O)/C=C/c2cn(-c3ccccc3)nc2-c2cccs2)c1`, the inhibition is -54.5%.
On to `CC1CCCCC1NC(=O)CCS(=O)(=O)c1ccc2c(c1)NC(=O)CO2` (stereo not drawn), for which the inhibition was 26.2%.
In the case of `CCCc1cc(=O)n2[nH]c(SCc3ccccc3)nc2n1` it was 58.2% (active); in that of `Cc1ccc(Cl)cc1NC(=O)COC(=O)CC(C)(C)C`, 6.71%; in that of `CCCCn1ccnc1C(=O)c1cccc(S(=O)(=O)N2c3ccccc3CC2C)c1` (stereo not drawn), 0.31%.
Consider `CCN(CC(=O)NCc1ccc(Cl)cc1)C(=O)c1c(C)noc1C`, for which the inhibition was -0.36%.
Turning to `CC1=C(C(=O)Nc2ccc(Cl)cc2)C(c2ccco2)NC(=O)N1` (stereo not drawn), the inhibition is 0.63%.
Turning to `O=C(CCNC(=O)c1ccc(Cl)cc1)NC1CCCc2ccccc21` (stereo not drawn), the inhibition is 0.23%.
For the compound `CS(=O)(=O)Nc1ccccc1C(=O)OCC(=O)NC1CC1`, the inhibition was 9.45%.
Turning to `NC[C@H](Cc1ccccc1)NCCc1cc(C(F)(F)F)cc(C(F)(F)F)c1`, the inhibition is -1.16%.
Turning to `O=C1NCC(Nc2ccccc2)C(=O)N1` (stereo not drawn), the inhibition is 7.66%.
Consider `CSc1ncc(C(=O)NCCCc2ccccc2)c(C)n1`, for which the inhibition was -6.77%.
Take `O=C(Nc1ccc(F)cc1)c1cccnc1N1CCOCC1`: the inhibition was -2.86%.
As for `FC(F)Oc1ccccc1C1CC(c2ccc(Br)s2)Nc2ncnn21` (stereo not drawn), the inhibition was 4.45%.
`Cc1cc(NC(=O)COC(=O)c2ccc(F)c(S(=O)(=O)N3CCOCC3)c2)no1`: the inhibition is 8.91%.
On to `O=C(COC(=O)c1ncc(Cl)c(Cl)c1Cl)NCc1ccccc1`, for which the inhibition was -0.64%.
For the compound `O=C(COC(=O)c1ccc2c(c1)OCCO2)NCc1ccccc1Cl`, the inhibition was 85.4% (active).
In the case of `Cc1ccc2[nH]c(=O)c(CN3CCCCC3)c(-c3ccccc3)c2c1` it was 6.01%; in that of `COc1ccc(-c2nnc(SCC(=O)Nc3cccnc3Cl)n2C)cc1`, 0.74%.
Consider `O=C(CSc1n[nH]c(-c2cccnc2)n1)Nc1ccc(Cl)cc1`, for which the inhibition was -7.75%.
On to `Cc1noc(/C=C/c2ccco2)c1S(=O)(=O)N1CCC(C(=O)N2CCc3ccccc32)CC1`, for which the inhibition was -7.75%.
In the case of `CN(C(=O)c1c(Cl)cnn1C)C12CC3CC(CC(C3)C1)C2` it was 1.24%; in that of `Cc1ccc(NC(=O)COC(=O)C2CC2)cc1S(=O)(=O)N1CCOCC1`, 77.5% (active).
As to `CCN(CC)CCCNC(=O)c1ccc2c(=O)n(Cc3ccc4c(c3)OCO4)c(=S)[nH]c2c1`, the inhibition was 4.33%.
`O=C(OCc1nc2ccccc2[nH]1)C1CCCCC1`: the inhibition was 59.9% (active).
`C/C(=N\NC(=O)c1ccc(C)cc1)C1C(=O)c2ccccc2C1=O`: the inhibition is 14.8%.
For `Nc1nnnn1/N=C/c1cc([N+](=O)[O-])ccc1O` the value was -12.5%.
With `N#Cc1ccc(C(=O)OCC(=O)NC(=O)NC2CCCCC2)cc1`, the inhibition is 6.68%.
Regarding `CS(=O)(=O)c1ccc(Cl)c(NC(=O)COC(=O)c2cccc(S(=O)(=O)N3CCCC3)c2)c1`, the inhibition was 32.3% (active).
In the case of `O=C(CNS(=O)(=O)c1ccccc1)NCC(=O)OCc1ccccc1F` it was 10.3%; in that of `C=CCOc1ccc(/C=C/C(=O)OCC(=O)NCC2CCCO2)cc1` (stereo not drawn), 29.2%.
Consider `CCCC(CCC(=O)OC)(C(=O)OCC)c1csc(N)n1` (stereo not drawn), for which the inhibition is 3.59%.
`O=c1ccc2cc(S(=O)(=O)Nc3ccccc3F)ccc2o1`: the inhibition is 0.74%.
Consider `COC(=O)C1CCN(C(=O)c2ccc3oc(Cc4ccc(Cl)cc4)nc3c2)CC1`, for which the inhibition was -2.24%.
On to `COc1cc(NC(=O)COC(=O)c2cnc(C)cn2)c(C)cc1[N+](=O)[O-]`, for which the inhibition is 4%.
Turning to `CC(C)(C)NC(=O)c1cccc(NC(=O)Cc2ccc(Br)cc2)c1`, the inhibition is -0.14%.
As for `c1ccc(CCC2=NCCn3cccc32)cc1`, the inhibition was -3.37% and -2.16%.
Consider `Cc1ccc(NC(=O)C2CC2)cc1S(=O)(=O)N1CCOCC1`, for which the inhibition is -3.1%.
Consider `Cc1ccc(/C=C/C(=O)OCC(=O)Nc2cccnc2Cl)cc1`, for which the inhibition was 30.3% (active).
For `Cc1c(Br)cc(C(=O)N2CCCCCC2)c(C)c1C` the value was 1.14%.
`CNN/C(N=Cc1ccc([N+](=O)[O-])s1)=N\S(=O)(=O)c1cc(C)c(Cl)cc1SCc1ccccc1`: the inhibition was 5.01%.
On to `C=CCNC(=O)c1sc(SC)cc1-c1ccc(Cl)cc1`, for which the inhibition was 2.46%.
As to `CCC(=O)c1ccc(OCC(=O)OCC(=O)NC2CCCCCC2)cc1`, the inhibition was 1.93%.
As to `Cc1ccc(/C=C/C(=O)O)cc1S(=O)(=O)N1CCC(Cc2ccccc2)CC1`, the inhibition was 2.39%.
As to `CC(C)N(Cc1ccccc1)C(=O)COC(=O)c1ccccc1SCC(=O)N1CCCC1`, the inhibition is -10.1%.
In the case of `COc1ccc(C(=O)ON=C2c3ccccc3-c3ccccc32)cc1OC` it was 72.8% (active).
For `CN(C)c1ccc2c(=O)[nH][nH]c(=O)c2c1` the value was 0.81%.
`CCC(C)(C)c1ccc(Oc2ccc(NC(=O)COC(=O)C3=COCCO3)cc2)cc1`: the inhibition is 55.4% (active).
As for `Cc1ccc(NC(=O)COC(=O)C2C3CC4OC(=O)C2C4C3)cc1Cl` (stereo not drawn), the inhibition was 88.2% (active).
In the case of `O=C(COC(=O)C1CC2C=CC1C2)Nc1ccccc1` (stereo not drawn) it was 77.7% (active).
In the case of `Cc1c2cn[nH]c(=O)c2c(C)n1Cc1ccc(F)cc1` it was -4.15%; in that of `Cc1cccc(C(=O)OCC(=O)Nc2ccc(F)cc2)c1`, 84% (active); in that of `O=[N+]([O-])c1cc(S(=O)(=O)NCCc2ccccn2)ccc1Cl`, 4.86%.
For `CSc1nc(-c2ccco2)nn1C(=O)c1ccccc1Cl` the value was 0.54%.
In the case of `CC(NC(=O)c1ccccc1)C(=O)Nc1ccccc1` (stereo not drawn), the inhibition is -1.79%.
For the compound `CC(C)(C)OC(=O)C[C@@H]1C/C=C\C[C@H](CC(=O)N[C@@H](CO)Cc2ccccc2)C(=O)N[C@H](Cc2ccccc2)COC1=O`, the inhibition is -5.38%.
Consider `CCCCN1Cc2c(nc3cc(-c4ccccc4)[nH]n3c2=O)C1=O`, for which the inhibition is 40.2% (active).
`COCCNC(=O)/C(C#N)=C/c1cccc(OCc2ccccc2)c1`: the inhibition was 30.2% (active).
In the case of `Cc1cccc(CN2CCN(Cc3cnn(-c4ccccc4F)c3)CC2CCO)n1` (stereo not drawn) it was -6.68%; in that of `Cc1ccc(Cc2nnc(SCC(=O)Nc3ccccc3C)[nH]c2=O)cc1`, 6.57%.
For `CNC(=O)c1sc(NCc2ccccc2OC)nc1C` the value was -0.38%; for `CCS(=O)(=O)c1ccc(O)c(NC(=O)COc2ccc(Cl)cc2)c1`, 75.6% (active).
Take `O=C(NCc1ccccc1)C1C(=O)N(Cc2ccccc2)C(=O)C1C1(O)CCCC1` (stereo not drawn): the inhibition is 3.41%.
`CCOc1ccc(S(=O)(=O)N2CCCCC2)cc1NC(=O)CN1CCCC1c1cccs1` (stereo not drawn): the inhibition was -0.88%.
As to `CCn1cc(CN2CCN(CC(C)(C)C)C(CCO)C2)c2ccccc21` (stereo not drawn), the inhibition was 1.37%.
`Cc1cc(C)n2nc(C(=O)OCC(=O)N(CCC#N)c3ccc(F)cc3)nc2n1`: the inhibition is -0.66%.
For `COc1ccccc1C(=O)NC(=S)NC12CC3CC(CC(C3)C1)C2`, the inhibition is -0.29%.
`C=CCOc1ccc(/C=C/C(=O)OCC(=O)NC2CCCCCC2)cc1`: the inhibition was 77% (active).
As to `COc1ccccc1NC(=O)N(O)C1(C#N)CCCCC1`, the inhibition is 17.2%.
Consider `Cc1noc(C)c1C(=O)N(CC(=O)NC1CCCC1)Cc1ccccc1F`, for which the inhibition is 3.06%.
For `CCC1(C)N(O)C(C)(C)C(c2ccc(OC)cc2)=[N+]1[O-]` (stereo not drawn) the value was 2.06%.
As to `CC1(C)C2CC=C(/C=N/NC(=O)C3CC3)C1C2` (stereo not drawn), the inhibition is -2.63%.
Regarding `Cc1ccc2c(c1)C1CN(C)CCC1N2C(=S)Nc1ccc(Cl)cc1Cl` (stereo not drawn), the inhibition was 8.44%.
In the case of `O=C(OCC(=O)c1cccs1)c1ccc([N+](=O)[O-])o1`, the inhibition is -2.46%.
With `CC1CC(C)CN(C(=O)COC(=O)c2ccc3ncsc3c2)C1` (stereo not drawn), the inhibition is 9.71%.
With `CCC(C)[C@H](NC(=O)N1CCn2c1nc1ccccc12)C(=O)NCc1ccc(OC)cc1` (stereo partly drawn), the inhibition is 5.18%.
For the compound `CCOc1ccccc1NC(=O)C1CCCN(C(=O)Nc2ccccc2)C1` (stereo not drawn), the inhibition was 8.64%.
In the case of `Cc1ccc2c(c1)N(C(=O)CCC(=O)N1CCc3ccccc3C1)CCO2`, the inhibition is 1.77%.

These data come from PubChem BioAssay AID492956 (The Scripps Research Institute Molecular Screening Center, 2010).
